Potency and affinity values are given separately. Calls of active or inactive are those of the source. Entries that show only a call come without a potency. The rule behind the calls is not given here.

This experiment is described as follows: host cell cytotoxicity of antiviral hits, dose response, cytotoxicity control for West Nile virus antiviral project, secondary assay (AID 1650). Conditions: Mammalian host cell viability, cytotoxicity counter-screen; series mostly up to 10 µM. On the technique in general: The purpose of a counterscreen is to sort out artefacts and off-target activity.
On to `CN1CCCC1CCNc1ccc2c(=O)c3ccccc3oc2c1` (stereo not given), for which the result was inactive.

With `Cc1cc(OCc2cc(C(=O)NCCN3CCCCC3CO)no2)cc(C)c1Cl` (stereo not given), the call was inactive.

Regarding `COc1c(O)ccc2c1CN1CCc3cc4c(cc3C1C2)OCO4` (stereo not given), the outcome was inactive.

Consider `COc1ccc(C2c3ccc4ccccc4c3Oc3ncn(CCO)c(=N)c32)cc1OC` (stereo not given), for which the compound was called inactive.

In the case of `CCc1ccc(-c2cc3c(=O)n(CC(=O)NCCCN4CCN(CC)CC4)nc(C)n3n2)cc1`, the call was inactive.

Take `CC1CCN(c2nc3ccc(C(=O)NCCCN4CCCCC4)cc3s2)CC1`: the result was inactive.

As to `COc1ccc(C2c3[nH]c4ccccc4c3CCN2C(=O)c2cc3ncccn3n2)c(F)c1` (stereo not given), the result was inactive.

As to `O=[N+]([O-])c1cc(-c2nnc(Nc3ccc(O)cc3)c3ccccc23)ccc1N1CCOCC1`, the outcome was inactive.

Turning to `Cc1oc(-c2ccccc2Cl)[n+]([O-])c1C`, the outcome was inactive.

Consider `CCN1CCN(Cc2ccc(NC(=O)c3ccc(C)c(NC(=O)N4CCNC4=O)c3)cc2C(F)(F)F)CC1`, for which the compound was called inactive.

Consider `CC(=O)Nc1ccccc1N(CC(O)Cn1c2ccccc2c2ccccc21)S(=O)(=O)c1ccc(C)cc1` (stereo not given), for which the compound was called inactive.

Take `C[C@H]1[C@H](C)CC[C@]2(C(=O)O)CC[C@]3(C)C(=CC[C@@H]4[C@@]5(C)C[C@@H](O)[C@H](O)C(C)(C)[C@@H]5CC[C@]43C)[C@H]12`: the outcome was inactive.

Regarding `O=C(CNc1cccc2ccccc12)N/N=C/c1ccc([N+](=O)[O-])o1`, the compound was classed as inactive.

As for `CN(C)CC(O)COc1ccc(C(C)(C)c2ccc(OCC(O)CN(C)C)cc2)cc1` (stereo not given), the result was inactive.

Turning to `Cc1ccc2[nH]c(=O)c(CN(CCCN3CCOCC3)C(=O)Nc3ccc(Cl)cc3)cc2c1`, the outcome was inactive.

The values are drawn from PubChem BioAssay AID1650 (Southern Research Specialized Biocontainment Screening …, 2009).
